Screening data (PubChem BioAssay)
D1 PAM – human D1 dopamine receptor positive modulation; potentiation, % at 10 µM; HEK293 TREx D1 cells, calcium flux, dopamine EC20 potentiation; actives 0.036% (n = 360,000); in the data active = potentiation above about 30%; also: 0% is about no effect
TRHR PAM – allosteric enhancers of human TRH receptor | P34981 | TRHR cells, fluo-8 calcium fluorescence, EC20 TRH enhancement | enhancement, % at 2 µM | actives 0.66% (n = 360,000) | AID 493056; in the data active = enhancement above about 30%; also: 0% is about no effect
Target sequence (P34981 whole entry, looked up): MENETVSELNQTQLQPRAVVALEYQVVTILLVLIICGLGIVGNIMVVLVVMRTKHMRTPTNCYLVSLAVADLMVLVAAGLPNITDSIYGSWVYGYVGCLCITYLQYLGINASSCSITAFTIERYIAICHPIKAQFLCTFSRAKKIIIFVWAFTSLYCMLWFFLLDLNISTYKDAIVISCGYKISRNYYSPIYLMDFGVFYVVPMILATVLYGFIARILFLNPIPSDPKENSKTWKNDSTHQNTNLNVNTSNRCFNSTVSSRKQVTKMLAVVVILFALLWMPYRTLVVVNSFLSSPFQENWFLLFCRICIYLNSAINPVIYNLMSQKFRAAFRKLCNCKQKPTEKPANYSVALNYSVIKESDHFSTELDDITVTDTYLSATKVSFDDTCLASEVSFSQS
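Enhancer read-out: after compound pinning and an initial kinetic agonist-mode read, an EC20 of TRH (10 nM final) was injected and fluo-8 calcium signal (Ex 480/Em 530) followed at 1 s/cycle for 100 cycles in TRHR-expressing cells.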
D1 antag – antagonists of human D1 dopamine receptor; HEK293 TREx D1 cells, calcium flux, dopamine EC80; hits give low values; P21728; activity change, negative = inhibition, % at 10 µM; actives 3.2% (n = 360,000); in the data active = activity change below about -30%; also: % is scaled to controls: 0 for no effect and ±100 for the full control effect
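Tetracycline-induced HEK293 Trex D1 cells, force-coupled to calcium, dye-loaded; compounds added and read 180 s, then EC80 dopamine added and calcium flux tracked kinetically another 180 s.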
GRP78 ERSR act – ER stress response induction in glioma. U87-MG GRP78 promoter luciferase reporter, 16 h. Potency, µM, for inactives: at the highest dose activation, hits mostly activators. actives 0.02% (n = 420,000); active = well fitted activation curve with a large enough effect; also: potency is read from the fitted curve at half-maximal effect; series mostly up to about 76 µM; % of control where 0% means no effect; nearly all actives have a fitted effect of over 35% in size
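ERSR induction read as luciferase luminescence (Bright-Glo, 10 min at room temperature) in stably transfected human U87-MG glioma cells exposed to compounds for 16 h, using GRP78 as sensor.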
D1 agonist – activates the human D1 dopamine receptor; P21728; HEK293 T-REx D1 cells, calcium flux, agonist mode; activation, % at 2 µM; actives 1% (n = 360,000); also: 0% is about no effect
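Inducible HEK293 T-REx D1 cells, force-coupled to calcium signalling, were plated at 4000 cells/well with tetracycline and held overnight at 30 C. After no-wash calcium dye loading, compound-evoked calcium rise over 180 s flagged agonists.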
TRHR agonist – TRH receptor (human) agonism; activation, % at 2 µM; actives 0.18% (n = 360,000); TRHR cells, calcium flux fluo-8, FDSS agonist mode; AID 493084; also: 0% is about no effect
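TRHR-expressing cells loaded with fluo-8 calcium dye; 23 nL library compound pin-transferred, kinetic FDSS fluorescence (Ex 480/Em 530) recorded about 180 s for agonist-induced calcium release, before a 10 nM TRH EC20 addition for potentiator mode.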
* hit, by the source's call; · = not tested or not shown. A selection: hits, their analogues and other compounds. The true share with any hit is near 4%. Rule as the data show it, unless noted: active = activation above about 30%; inactive = the rest.

SMILES	D1 PAM	TRHR PAM	D1 antag	GRP78 ERSR act	D1 agonist	TRHR agonist
COc1cc(NC(=O)C2=C(C)OCCS2)c(Cl)cc1C(=O)NCCN(C)C	5.0	-1.1	-1.4	-9.8%	1.5	0.0
CC1=CN2C(=N)/C(=C\c3cn(CCCOc4ccccc4)c4ccccc34)C(=O)N=C2S1	-5.1	-6.4	-20.8	-5.0%	30.8*	6.2
N#C/C(=N/Nc1ccc(OC(F)(F)F)cc1)C(N)=S	-4.5	-6.7	-30.5*	5.0%	40.1*	3.9
CC(=O)NCCOC(=O)c1nn(Cc2ccccc2)c(=O)c2ccccc12	-4.3	-4.9	8.1	-4.1%	0.6	-1.6
CC1(C)C2CCC1(C)C(OCC[N+](C)(C)CC(=O)OC1CCCCC1)C2 (stereo not given)	-3.1	16.3	-65.9*	-0.5%	0.9	-0.4
FC(F)(F)c1ccccc1-c1cc(NCc2cccs2)ncn1	·	·	·	-1.1%	·	·
CCCN(CC(=O)Nc1ccccc1OC)CC(=O)c1c(N)n(Cc2ccccc2)c(=O)n(C)c1=O	·	·	·	-3.2%	·	·
COc1ccc(NC(=S)N2CCC(Cc3ccccc3)CC2)cc1OC	-11.5	0.5	-53.0*	-1.9%	2.7	-0.7
Cn1c2ccccc2c2cnn(CC(=O)NCCCN3CCN(c4ccccc4F)CC3)c(=O)c21	-5.4	4.2	-62.7*	0.0%	10.5	1.2
O=CNn1cnc2c(oc3nc(-c4ccccc4)cc(-c4ccco4)c32)c1=O	-10.2	5.2	-14.8	-3.8%	5.3	0.7
CSc1nsc(/C=C/Nc2cccc(Cl)c2)c1C#N	-8.4	-3.1	-33.2*	3.3%	7.2	1.9
COc1cccc(NC(=O)C2C3C=CC4(O3)C2C(=O)N(CCCN2CCCCC2)C4C(=O)NC2CCCCC2)c1 (stereo not given)	-4.2	-1.1	2.8	-3.7%	-1.9	-0.8
COc1ccccc1C(=O)N1[C@@H](C(C)C)COc2cc(Br)ccc2S1(=O)=O	·	·	·	-5.7%	·	·
CCN(CC)CC(O)Cn1c(C)c(-c2ccccc2)c2cc([N+](=O)[O-])ccc21 (stereo not given)	-7.6	1.5	2.1	3.1%	34.4*	3.9
CCCNC(=S)N1CCN(C(c2ccccc2)c2ccccc2)CC1	-6.8	-6.5	-32.8*	-1.8%	0.8	-0.4
O=C(O)c1ccc2c(c1)C(=O)N([C@H](Cc1ccc3ccccc3c1)C(=O)O)C2=O	3.6	15.3	-7.4	·	2.5	-0.5
O=C(COc1ccccc1)Nc1ccc(NC(=O)c2ccco2)cc1	-3.3	-4.1	-73.3*	0.6%	4.2	0.2
CC1CCC2(CC1)NC(=O)N(CC(=O)NC(C)c1ccc(F)c(F)c1)C2=O (stereo not given)	-3.8	0.9	-35.2*	-2.2%	1.2	0.1
O=C(NCCc1csc(-c2cccnc2)n1)c1cccc(C(F)(F)F)c1	-2.5	-1.5	-4.2	-4.0%	6.3	-0.9
CC(=O)Nc1ccc(NC(=O)COc2ccc(Br)cc2C)cc1	5.8	2.4	-18.0	2.1%	5.7	0.1
COc1ccc(/C=C/C(=O)NCc2cccnc2)cc1	-5.7	-5.4	-40.3*	0.4%	-1.2	-0.7
Cc1ccc2nc(N(CCCN(C)C)C(=O)CN3C(=O)c4ccccc4C3=O)sc2c1	-15.2	0.8	-19.7	-6.7%	44.2*	2.6
CN(C)c1ccc(/C=C/c2ccnc3c(Cl)cccc23)cc1	·	·	·	-3.8%	·	·
CC(C)n1cnc2c(N(C)c3ccccc3)nc(N(CCN(C)C)Cc3ccccc3)nc21	0.5	-5.9	-104.0*	-2.9%	28.1	4.0
Cc1ccccc1Cn1c(=N)n(CC(O)c2ccco2)c2ccccc21 (stereo not given)	1.8	2.0	6.0	-6.0%	6.4	0.1
O=C(C1CCCCN1S(=O)(=O)c1ccccc1)N1CCN(C(c2ccccc2)c2ccccc2)CC1 (stereo not given)	1.7	-1.6	-30.5*	-5.8%	7.9	-0.4
Cc1oc(-c2ccccc2Cl)nc1CS(=O)CC(=O)NC1CC1 (stereo not given)	-4.2	3.1	-59.8*	-4.6%	-0.1	0.3
COc1ccc(N2CCN(C(=O)COC(=O)c3ccc(C)o3)CC2)cc1	-1.1	-1.1	9.3	-4.5%	1.2	-0.3
COC(=O)C(Oc1ccc2c(-c3ccc(OC)cc3)cc(=O)oc2c1)c1ccccc1 (stereo not given)	-2.1	-0.7	-8.8	-5.9%	3.8	0.9
